Source: PubChem
Gal4-VP16 FLuc = counter-screen for ROR gamma inhibitors: Gal4-VP16 reporter; Potency, µM (titrated, usually from 53.6 µM), for inactives: top-dose activity, negative = inhibition, usual class: inhibitors; 310,000 tested, 3.5% active; AID 2546; Drosophila S2 Gal4-VP16 UAS-luciferase, luminescence, 20 h;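 further: Gal4-VP16 expression switched on by copper sulfate through the metallothionein promoter; nearly all actives have a fitted effect of over 50% in size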
Luc counter = Kinase-Glo luciferase inhibition (counter-screen) | Q27757 | Kinase-Glo luciferase, ATP luminescence, 8 min | Potency, µM (series often up to 38.3 µM), without a hit: at the highest dose activity change, negative = inhibition, hits mostly inhibitors | 200,000 tested, 0.28% active; further: nearly all actives have a fitted effect of over 60% in size
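Kinase-Glo luciferase light output from ATP and luciferin was measured with 10 uM ATP, within the enzyme's linear range. Buffer: 50 mM imidazole pH 7.2, 50 mM KCl, 7 mM MgCl2, 0.01% Tween 20, 0.05% BSA; luminescence read after 8 min at ambient temperature.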
RORgamma inh = ROR gamma (mouse) transcription inhibition | Drosophila S2 Gal4-RORgamma UAS-luciferase reporter, 20 h | Potency, µM (highest dose often 53.6 µM), without a hit: top-dose activity change, negative = inhibition, hits mostly inhibitors | 310,000 tested, 5.4% active; further: nearly all actives have a fitted effect of over 60% in size
Target sequence (P51450 whole entry, looked up, the tested form may be a part): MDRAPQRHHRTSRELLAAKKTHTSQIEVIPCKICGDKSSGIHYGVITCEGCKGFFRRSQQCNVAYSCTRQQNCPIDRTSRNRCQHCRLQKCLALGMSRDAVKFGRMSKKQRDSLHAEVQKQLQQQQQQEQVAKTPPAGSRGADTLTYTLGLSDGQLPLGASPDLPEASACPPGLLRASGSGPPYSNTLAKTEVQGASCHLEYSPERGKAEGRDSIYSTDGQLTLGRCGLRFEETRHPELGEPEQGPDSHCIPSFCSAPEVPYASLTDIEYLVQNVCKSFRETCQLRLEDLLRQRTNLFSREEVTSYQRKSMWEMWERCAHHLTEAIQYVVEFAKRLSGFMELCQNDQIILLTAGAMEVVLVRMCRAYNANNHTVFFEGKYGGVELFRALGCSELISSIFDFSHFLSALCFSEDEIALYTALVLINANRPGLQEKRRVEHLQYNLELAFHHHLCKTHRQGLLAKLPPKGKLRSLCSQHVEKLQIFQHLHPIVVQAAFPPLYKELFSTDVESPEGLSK
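Compounds are pin-transferred onto Drosophila Schneider cells expressing a copper-inducible Gal4–ROR gamma transactivation domain fusion. After 1 hr, copper sulfate is added to 700 uM final; luciferase is read 20 hr later.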
Active calls of the source: *; ? = inconclusive; / = no result shown; [ ] = another dose, or the depositor's remark. A selection: hits, their analogues and other compounds. The true share with any hit is near 6.2%. The call rests on the fitted dose curve; in most records, active means well fitted curve in the direction sought with a large enough effect; inconclusive means small, poorly fitted or top-dose-only effect, or another doubt; inactive means no such curve, though single readings can be large; an effect the other way counts as inactive or inconclusive. On the % scale 0 is the no-effect control and ±100 the full control effect; potency means the concentration at half of the fitted maximal effect.

SMILES | Gal4-VP16 FLuc | Luc counter | RORgamma inh
Cc1ccc(NC(=O)c2cc3c(s2)CCCC3)cc1 | 2% | 3% | ?
CCCn1c(SCC(=O)C(C)(C)C)nc2ccccc21 | ? | 5% | 11µM*
O=C(c1ccco1)N1CCN(C2CC(=O)N(c3ccc(C(F)(F)F)cc3)C2=O)CC1 (stereo not given) | -8% | / | 10%
CC[C@H](C)[C@H](NC(=O)OCC1c2ccccc2-c2ccccc21)C(=O)O | 0% | 4% | ?
CCCn1c(C(C)Nc2nc(-c3cc(Cl)c(N)c(Cl)c3)cs2)nc2cc(Cl)c(N3CCCCC3)cc21 (stereo not given) | 1% | / | 14µM*
C[C@H]1Cc2c(-c3ccccc3)nc3c(c2CO1)CN(C(=O)c1cccnc1)CC3 | / | -2%[7.66 µM] | /
COc1ccc(/C=N/Nc2nonc2N)cc1OC | -3% | -7% | ?
O=C1CCCC/C1=C/NCc1ccc(F)cc1 | 5% | 1% | 7%
O=C(NCCO)c1ccc(Cc2nc3ccccc3[nH]2)cc1 | / | -1% | /
Cc1[nH]nc(-c2ccc(OCc3cnn(-c4ccccc4)c3)c(C)c2O)c1Oc1ccccc1 | ? | -3% | 7.9µM*
COC(=O)CC1C(=O)NCCN1C(=S)NC(=O)C(c1ccccc1)c1ccccc1 (stereo not given) | 16µM* | 2% | 10µM*
COc1ccc(C2CC(c3ccc(F)cc3)n3nc(NC(=O)c4ccco4)nc3N2)cc1 (stereo not given) | 13µM* | / | 7.1µM*
Cc1cc(C)c(S(=O)(=O)/N=C2/C=C(SCC(=O)O)C(=O)c3ccccc32)cc1C | ? | -6% | -18%
CCSc1nnc(-c2ccc(S(=O)(=O)N3CCOCC3)cc2)n1C | 8% | / | -2%
CCc1nnc(NC(=O)CCC(=O)Nc2ccccc2)s1 | -1% | 3% | -15%
S=C(NCc1ccccc1)Nc1ccc2cn[nH]c2c1 | -1% | / | -15%
O=C(C1CC1)N1N=C(c2ccccc2)CC1(O)C(F)(F)C(F)(F)F (stereo not given) | ? | / | 11µM*
O=C(Nc1ccccc1)c1ccc(S(=O)(=O)N2CCOCC2)cc1 | 14% | -6% | 37%
Cn1c(=O)c(-c2ccc(Cl)cc2)nc2cnc(Oc3ccccc3)nc21 | -16% | -3% | 3%
COc1ccc(/C=N/N=C(\N)c2nonc2N)cc1 | ? | 10µM* | ?
c1ccc(-c2nnc(-c3ccccn3)s2)nc1 | 5% | / | 1.8µM*
COCCn1c(=O)c(-c2ccc(OC)cc2)nc2cnc(N3CCOCC3)nc21 | -2% | / | -6%
NC1=NC[C@H](c2ccccc2)N1CCCCC1CCCCC1 | -2% | / | -1%
O=C(N/N=C/c1ccccc1O)C1(O)c2ccccc2-c2ccccc21 | 0.79µM* | -3% | 0.56µM*
Cc1ccsc1/C=N/NC(=O)c1nnn(-c2nonc2N)c1CN(C)c1ccccc1 | 3.2µM* | / | 4µM*
SMILES | Gal4-VP16 FLuc | Luc counter | RORgamma inh
Clc1ccc(-c2ccc(CNCC3CCCO3)o2)cc1 (stereo not given) | 4% | / | 14%
NCCC[C@@H](CC(=O)N[C@@H]1CCCC[C@H]1C(=O)N[C@H](CC(=O)N[C@@H](CCC(=O)O)CC(=O)O)Cc1ccccc1)NC(=O)C[C@H](CO)NC(=O)[C@@H]1CCCC[C@H]1N | 1% | -2% | 8%
O=C(CSc1nnc(-c2cccs2)n1-c1cccc(Cl)c1)c1cccc2c1OCCO2 | 4% | 6% | -16%
CC(=O)Nc1ccc(N(C(=O)c2ccccn2)C(C(=O)NC2CCCCC2)c2ccc(F)cc2)cc1 (stereo not given) | 5% | / | 9%
C=CCNC(=O)c1sc(-c2ccccc2)nc1C | ? | -2% | ?
O=C(CCCc1nc2ccccc2s1)N1CCN(c2ccccc2)CC1 | 4µM* | 0% | 0%
CCN(CC)Cc1nc2c(c(=O)[nH]1)C(CC)(CC)Cc1ccccc1-2 | 5µM* | / | 1.6µM*
Cc1cccc(N(C(=O)c2snc(C(N)=O)c2N)C(C)C(=O)NCC2CCCO2)c1 (stereo not given) | -4% | 4% | 2%
COc1ccc(NC(=S)N2CCCC2)cc1 | -5% | -1% | 7%
COc1cc(-c2n[nH]c(=S)n2-c2ccc(Br)cc2)cc(OC)c1OC | ? | / | 8.9µM*
Cc1ccc(SCc2c(C(=O)N/N=C/c3ccoc3)nnn2-c2nonc2N)cc1 | 16µM* | / | 7.9µM*
Cn1cccc1/C=C1\CCc2ccccc2C1=O | 0% | 10µM* | 13µM*
CCOc1ccc(-c2c(C(=O)N/N=C/c3ccc(C)cc3)nnn2-c2nonc2N)cc1 | -10% | / | -33%
CCC(=O)Nc1nnc(SCC(=O)c2ccc3c(c2)Cc2ccccc2-3)s1 | -4% | -4% | 2%
O=C(NCc1ccco1)c1nc2c(nnn2Cc2ccccc2Cl)c(=O)[nH]1 | 7.9µM* | 1% | 14µM*
Cc1cccc(-n2c(-c3csc4ccccc34)n[nH]c2=S)c1 | -18% | -3% | 2µM*
CC(C)CNC(=O)COC(=O)CCC(=O)c1ccc(Cl)cc1 | -5% | -3% | -20%
COc1ccc(N2CC(C(=O)N[C@H](C(=O)NC(C)c3ccccc3)C(C)C)CC2=O)cc1 (stereo not given in full) | -9% | / | 11%
COCC(C)N=C1NN=C(c2ccc(NC(C)=O)cc2)CS1 (stereo not given) | 25% | -1% | ?
O=C1CCCC(C(C(=O)OCc2ccccc2)C(=O)OCc2ccccc2)C1 (stereo not given) | 6% | -2% | 9%
C[C@@]12CC(=O)C3=C(CCCC3=O)N1CCc1ccccc12 | -2% | -7% | 7%
O=C(NNC(=S)Nc1ccc(Br)cc1)c1ccccc1 | -42% | / | ?
Cc1ccc(C(=O)NC(=S)Nc2ccc(CN3CCOCC3)cc2)cc1 | ? | / | 14µM*
Cc1ccc2nc(C)cc(N/N=C/c3ccccc3O)c2c1 | 7.9µM* | / | 5.6µM*
CC(C)(C)c1ccc(OCc2ccc(C(=O)NCc3cccnc3)o2)cc1 | 1.4µM* | -1% | ?
SMILES | Gal4-VP16 FLuc | Luc counter | RORgamma inh
C[C@]12CC[C@H]3c4ccc(O)cc4CC[C@@H]3[C@H]1CC[C@@H]2OC(=O)CCC1CCCC1 | ? | -3%[7.66 µM] | -8%[10 µM]
COc1ccc(S(=O)(=O)Nc2cc(SCC(=O)O)c(O)c3ccccc23)cc1 | -21% | / | ?
CCN(CC)c1ccc(NC(=O)CN2C(=O)CSc3ncccc32)c(C)c1 | -7% | 2% | 1%
COc1ccc(C(=O)N2CCC3(CCCN(c4ccccc4)C3)CC2)cc1 | -4% | -3% | -18%
O=C(NCc1ccncc1)c1nc(-c2ccc(C(F)(F)F)cc2)no1 | ? | 0% | ?
CCCN1C(=O)/C(=C/c2ccc(N3CCCC3)c(C)c2)NC1=S | -3% | -7% | 24%
COC1=C(c2ccccc2)C(=O)c2ccccc2C1=O | -18% | -2% | -16%
Cc1ccccc1Cn1c(C(C)O)nc2ccccc21 (stereo not given) | -2% | -2% | -11%
